Calls of active or inactive are those of the source.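 The calls were made as follows, unless noted: active = visual image review flags a hit and inhibition of aggregation exceeds 20%; inconclusive = visual hit but inhibition at or below 20%; inactive = no hit on visual image review.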
Assay: inhibitors of TNFa-induced NFkB p65 translocation, primary screen, imaging, HUVEC, MLSMR starter and 10KST1 sets (AID 438;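 active = inhibition above 20% together with a positive visual image hit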;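 also: compound added about 3h40 before a 20 min TNFalpha stimulation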;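 as to inhibition: signal is the nuclear over cytoplasmic p65 intensity ratio per well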)
Conditions: HUVEC TNFa-induced p65 nuclear translocation; cell count: measured here: nuclei count (cytotoxicity indicator), at 2.08 µM; inhibition: at 2 µM, stronger effect = higher value, 0% TNFa-plus-vehicle, 100% no-TNFa wells

Row | Compound | inhibition | cell count
1 | COc1cccc2cc(C(=O)Nc3cccnc3N3CCOCC3)c(=O)oc12 | -10.5% (inactive) | 348
2 | CN(c1ccccc1)S(=O)(=O)c1cc(C(=O)N2CCN(c3ccccn3)CC2)ccc1Cl | 2.4% (inactive) | 628
3 | COc1cc(OC)c(C(=O)Nc2ccc(N(C)C)cc2)cc1OC | 5.2% (inactive) | 369
4 | Cc1ccc(C(=O)C2COC(=O)C2)cc1 (stereo not given) | 4.9% (inactive) | 333
5 | COc1cccc(CNc2cccc3cccnc23)c1O | 5% (inactive) | 477
6 | O=c1c2cn[nH]c2nc(SCc2ccc3c(c2)OCCO3)n1-c1ccccc1 | 15.8% (inactive) | 488
7 | CCOC(=O)c1cc(-c2ccc(Cl)s2)nc2c1c(C)nn2C | -11% (inactive) | 473
8 | Cc1ccc(-c2ccc(/C=N/n3cnnc3)o2)cc1Cl | -1.5% (inactive) | 432
9 | Cc1cc(C)nc(N2CCC(C(=O)NCc3cccc(C(F)(F)F)c3)CC2)n1 | 7.1% (inactive) | 441
10 | O=C(CN1C(=O)COc2ccccc21)NCCCN1CCc2ccccc2C1 | -5.4% (inactive) | 698
11 | O=C(CCn1c(=O)sc2ccccc21)NC1=NCCS1 | -25.8% (inactive) | 620
12 | Cc1ccccc1NC(=O)N1C2CCCC1CC(NC(=O)C1CC1)C2 (stereo not given) | -16.7% (inactive) | 747
13 | C=C(C)CSc1nnc(-c2cccc(S(=O)(=O)N(C)C)c2)n1-c1cc(OC)ccc1OC | -12.2% (inactive) | 712
14 | C=CCn1c(=O)/c(=C/c2ccc(O)cc2)s/c1=C(/C#N)c1nnc2n1CCCCC2 | -0.5% (inactive) | 483
15 | O=C(CSc1nnnn1Cc1ccccc1)Nc1ccc2c(c1)OCO2 | -10.7% (inactive) | 551
16 | CNC(=O)c1c(O)c2cccc3c2n(c1=O)CC3 | -8.8% (inactive) | 446
17 | Cc1oc(-c2ccccc2)cc1C(N)=O | 0% (inactive) | 248
18 | Cc1cccc(-n2nnc(C(=O)NCc3ccccc3)c2N)c1 | 2.1% (inactive) | 477
19 | COC(=O)c1[nH]c(C)c(/C(O)=C2\C(=O)C(=O)N(CCCN3CCOCC3)C2c2ccccn2)c1C (stereo not given) | 0.6% (inactive) | 814
20 | Cc1noc(C)c1C(=O)OCC(=O)Nc1ccccc1C(=O)NC(C)c1ccccc1 (stereo not given) | 4.7% (inactive) | 503

Row | Compound | inhibition | cell count
21 | Cn1c(SC/C=C/c2ccccc2)nnc1-c1cnccn1 | 1.1% (inactive) | 630
22 | O=C(CN1C(=O)NC2(CCCCCC2)C1=O)N1CCC(Cc2ccccc2)CC1 | 2.9% (inactive) | 444
23 | CCOC(=O)c1c(NC(=O)CSc2nnc(-c3ccc(OC)cc3)o2)sc2c1CCC2 | -10.9% (inactive) | 705
24 | Cn1nnnc1SCC(=O)Nc1ccccc1C(=O)NCc1ccccc1 | 7.2% (inactive) | 368
25 | Cc1ccc(NC(=O)CSc2nnc(NC(=O)CN3CCOCC3)s2)cc1 | -10% (inactive) | 294
26 | O=C(NCc1ccc(F)cc1)c1cc(-c2ccco2)on1 | -17.6% (inactive) | 330
27 | COC(=O)CCN1CCC(C(N)=O)CC1 | -6.3% (inactive) | 336
28 | COc1cccc(OC)c1C(=O)N1CCOCC1 | -7.7% (inactive) | 505
29 | CCOC(=O)CSc1nc(C)c(C(=O)OCC)s1 | 4% (inactive) | 392
30 | CCC(=O)Nc1ccc(F)c(Cl)c1 | 1.5% (inactive) | 292
31 | N#CCc1nc(CSc2nc3ccccc3s2)cs1 | -4.4% (inactive) | 347
32 | CS(=O)(=O)Nc1ccc(S(=O)(=O)Nc2nccs2)cc1 | 5.4% (inactive) | 418
33 | CC(C)CNC(=O)c1ccccc1NC(=O)CN(c1ccc2c(c1)OCCO2)S(C)(=O)=O | 6% (inactive) | 330
34 | CCOC(=O)c1[nH]cc(-c2ccccc2)c1N1CCOCC1 | -3.5% (inactive) | 398
35 | CCn1c(=O)cc(SCC(=O)NCC2CCCO2)c2ccccc21 (stereo not given) | -4.9% (inactive) | 404
36 | O=C(c1ccco1)N1CCN(CC(=O)N(C2CCCCC2)C2CCS(=O)(=O)C2)CC1 (stereo not given) | -5.7% (inactive) | 311
37 | CCCn1c(NCc2cc(C)ccc2O)nc2ccccc21 | 1.4% (inactive) | 369
38 | CCC(C)c1ccc(NC(=O)C2CC2)cc1 (stereo not given) | -11.6% (inactive) | 466
39 | COc1ccccc1-n1c(C)nnc1SCC(N)=O | 6.2% (inactive) | 382
40 | Cn1c(=O)oc2cc(S(=O)(=O)N3CCC(C(=O)Nc4ccc(OC(F)(F)F)cc4)CC3)ccc21 | 6.9% (inactive) | 261

Assay: inhibitors of mutant huntingtin aggregation, primary screen, imaging, exon1htt(103Q)mCFP cells, high-content imaging (AID 483);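 also: compound exposure lasted 3 days before fixation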;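 as to nuclei count: percent of the per-plate median nuclei count of sample wells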
Conditions: exon1htt(103Q)mCFP cell line, aggregate imaging, at 2 µM; inhibition of aggregation: stronger effect = higher value; nuclei count: measured here: cell count, toxicity

Row | Compound | nuclei count [%] | inhibition of aggregation
41 | COc1cccc2cc(C(=O)Nc3cccnc3N3CCOCC3)c(=O)oc12 | 48.9 | -13.5% (inactive)
42 | CN(c1ccccc1)S(=O)(=O)c1cc(C(=O)N2CCN(c3ccccn3)CC2)ccc1Cl | 134 | -6.5% (inactive)
43 | COc1cc(OC)c(C(=O)Nc2ccc(N(C)C)cc2)cc1OC | 94 | 7.1% (inactive)
44 | Cc1ccc(C(=O)C2COC(=O)C2)cc1 (stereo not given) | 116 | -2.7% (inactive)
45 | COc1cccc(CNc2cccc3cccnc23)c1O | 79.7 | 19.2% (inactive)
46 | O=c1c2cn[nH]c2nc(SCc2ccc3c(c2)OCCO3)n1-c1ccccc1 | 112 | 4.8% (inactive)
47 | CCOC(=O)c1cc(-c2ccc(Cl)s2)nc2c1c(C)nn2C | 95 | -13.7% (inactive)
48 | Cc1ccc(-c2ccc(/C=N/n3cnnc3)o2)cc1Cl | 85.3 | 2.7% (inactive)
49 | Cc1cc(C)nc(N2CCC(C(=O)NCc3cccc(C(F)(F)F)c3)CC2)n1 | 85.9 | -55.6% (inactive)
50 | O=C(CN1C(=O)COc2ccccc21)NCCCN1CCc2ccccc2C1 | 106 | -7.3% (inactive)
51 | O=C(CCn1c(=O)sc2ccccc21)NC1=NCCS1 | 102 | 8.6% (inactive)
52 | Cc1ccccc1NC(=O)N1C2CCCC1CC(NC(=O)C1CC1)C2 (stereo not given) | 107 | -5.1% (inactive)
53 | C=C(C)CSc1nnc(-c2cccc(S(=O)(=O)N(C)C)c2)n1-c1cc(OC)ccc1OC | 123 | 31.2% (active)
54 | C=CCn1c(=O)/c(=C/c2ccc(O)cc2)s/c1=C(/C#N)c1nnc2n1CCCCC2 | 112 | 11.1% (inactive)
55 | O=C(CSc1nnnn1Cc1ccccc1)Nc1ccc2c(c1)OCO2 | 92.1 | 10% (inactive)
56 | CNC(=O)c1c(O)c2cccc3c2n(c1=O)CC3 | 57 | -3.8% (inactive)
57 | Cc1oc(-c2ccccc2)cc1C(N)=O | 66.5 | -1.4% (inactive)
58 | Cc1cccc(-n2nnc(C(=O)NCc3ccccc3)c2N)c1 | 116 | -17.4% (inactive)
59 | COC(=O)c1[nH]c(C)c(/C(O)=C2\C(=O)C(=O)N(CCCN3CCOCC3)C2c2ccccn2)c1C (stereo not given) | 110 | 14.2% (inactive)
60 | Cc1noc(C)c1C(=O)OCC(=O)Nc1ccccc1C(=O)NC(C)c1ccccc1 (stereo not given) | 94.3 | -4% (inactive)

Row | Compound | nuclei count [%] | inhibition of aggregation
61 | Cn1c(SC/C=C/c2ccccc2)nnc1-c1cnccn1 | 114 | -4.5% (inactive)
62 | O=C(CN1C(=O)NC2(CCCCCC2)C1=O)N1CCC(Cc2ccccc2)CC1 | 99.8 | -3.9% (inactive)
63 | CCOC(=O)c1c(NC(=O)CSc2nnc(-c3ccc(OC)cc3)o2)sc2c1CCC2 | 113 | -10.3% (inactive)
64 | Cn1nnnc1SCC(=O)Nc1ccccc1C(=O)NCc1ccccc1 | 98.6 | 0.2% (inactive)
65 | Cc1ccc(NC(=O)CSc2nnc(NC(=O)CN3CCOCC3)s2)cc1 | 27.7 | -0.1% (inactive)
66 | O=C(NCc1ccc(F)cc1)c1cc(-c2ccco2)on1 | 92 | 18.1% (inactive)
67 | COC(=O)CCN1CCC(C(N)=O)CC1 | 107 | -4.2% (inactive)
68 | COc1cccc(OC)c1C(=O)N1CCOCC1 | 103 | 7.2% (inactive)
69 | CCOC(=O)CSc1nc(C)c(C(=O)OCC)s1 | 106 | -6.8% (inactive)
70 | CCC(=O)Nc1ccc(F)c(Cl)c1 | 108 | 7.9% (inactive)
71 | N#CCc1nc(CSc2nc3ccccc3s2)cs1 | 98 | -7.5% (inactive)
72 | CS(=O)(=O)Nc1ccc(S(=O)(=O)Nc2nccs2)cc1 | 112 | -6.9% (inactive)
73 | CC(C)CNC(=O)c1ccccc1NC(=O)CN(c1ccc2c(c1)OCCO2)S(C)(=O)=O | 97.5 | -12.9% (inactive)
74 | CCOC(=O)c1[nH]cc(-c2ccccc2)c1N1CCOCC1 | 110 | 0.7% (inactive)
75 | CCn1c(=O)cc(SCC(=O)NCC2CCCO2)c2ccccc21 (stereo not given) | 97.1 | 0% (inactive)
76 | O=C(c1ccco1)N1CCN(CC(=O)N(C2CCCCC2)C2CCS(=O)(=O)C2)CC1 (stereo not given) | 75.5 | -12.8% (inactive)
77 | CCCn1c(NCc2cc(C)ccc2O)nc2ccccc21 | 82.1 | 4.3% (inactive)
78 | CCC(C)c1ccc(NC(=O)C2CC2)cc1 (stereo not given) | 110 | -13.6% (inactive)
79 | COc1ccccc1-n1c(C)nnc1SCC(N)=O | 100 | 7.3% (inactive)
80 | Cn1c(=O)oc2cc(S(=O)(=O)N3CCC(C(=O)Nc4ccc(OC(F)(F)F)cc4)CC3)ccc21 | 103 | 19.4% (inactive)

Reference: PubChem BioAssay
